Only a selection was taken, and hits are over-represented in it overall.
Tgondii IFNg – T. gondii growth inhibition under IFN-gamma | Toxoplasma gondii growth in IFN-gamma-treated host cells; active compounds read low | activity change, negative = inhibition, % (test concentration not listed) | 69,000 compounds, 3.8% hits | AID 1259416; in the data active = activity change below about -70%, passing the limit was not always enough;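 also: host cells are HeLa cells infected with Toxoplasma gondii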
* = called active by the depositor; ! = a repeat was not active.

SMILES	Tgondii IFNg
Cc1ccc(C)c(NC(=O)C(=O)NCCc2csc(-c3ccc(F)cc3)n2)c1	-68.8
CCN1C(=O)CCc2cc(NS(=O)(=O)c3cccc(F)c3)ccc21	194.1
COc1cc2c(cc1O)CC[C@@H]1[C@@H]2CC[C@]2(C)[C@@H](O)CC[C@@H]12	-82.5*!
CCC(CC)n1nc(C)cc1NC(=O)CC(C)n1cccn1 (centres undefined)	-1.4
O=C1c2ccccc2C(=O)N1CCC1=NCCc2ccccc21	5.9
O=C(Oc1ccccc1)c1ccc(Oc2ccc(C(=O)Oc3ccccc3)cc2)cc1	-31.0
Cc1cc(NC(=O)C(=O)N2CCN(C3Cc4ccccc4C3)CC2)no1	-3.9
C=CCc1cc(-c2nccn2Cc2cccnc2)cc(OC)c1O	3.7
Clc1ccccc1CSc1nc(NCc2ccccc2)c2ccccc2n1	-48.7
CCOc1ccc(-c2nc3c(s2)CN(C(=O)Nc2ccc(C)c(C)c2)CC3)cc1	-105.8*
CC(C)N(Cc1ccccc1)C(=O)c1cc2cccnc2n(Cc2ccc(F)cc2)c1=O	-95.6*
COc1ccc(NC(=O)C2=C(C)C(=O)OC23CCN(S(C)(=O)=O)CC3)cc1OC	77.5
CCOc1ccc(C(=O)Nc2ccc(-c3nc(Cn4cc(C)cn4)c(C)o3)cc2)cc1	-90.6*
N#Cc1ccc(-c2ccc3c(c2)[C@@H]2[C@@H](CCN2C(=O)C2CCCCC2)[C@@H](CO)N3)cc1	-62.9
OC1(c2ccc(Cl)c(Cl)c2)CSc2nc3cc(C(F)(F)F)ccc3n21 (centres undefined)	-83.6*
COc1ccc2[nH]cc(C(=O)CCl)c2c1	-26.1
COc1cccc(S(=O)(=O)N(C)C[C@@H]2OCc3ccccc3-c3c(n(C)c4ccccc34)C(=O)N([C@H](C)CO)C[C@@H]2C)c1	-56.5
CCC1(c2cccc(OS(=O)(=O)c3ccc(OC)c(OC)c3)c2)CCCCN(C)C1=O (centres undefined)	-7.9
O=C(O)c1nccnc1C(=O)N1CCN(c2ncccn2)CC1	20.7
CC(C)CC(NC(=O)OCC1c2ccccc2-c2ccccc21)C(=O)O (centres undefined)	-0.1
O=C(NCCc1csc(-c2ccc(F)cc2)n1)C1CCCCC1	-34.2
Cc1cccc(CC(=O)NCCc2sc(-c3cccc(F)c3)nc2C)c1	46.7
COc1ncccc1C(=O)N(C)CC1CCCCO1 (centres undefined)	1.2
Cc1ccc2c(c1)NC1(CCN(S(=O)(=O)c3cnn(C(F)F)c3C)CC1)c1cccn1-2	34.6
Cc1cc(C)cc(S(=O)(=O)N2CCC3(CC2)NCCN=C3NC2CCCC2)c1	-39.1
SMILES	Tgondii IFNg
COc1cccc(CC(=O)N2CCc3ncnc(NC4CC4)c3CC2)c1	-2.9
CNC(=O)[C@@H]1C[C@@H](N)CN1Cc1cc(OC)cc(OC)c1	4.7
O=C(NCCNc1ccccn1)c1nc2ccc(F)cc2[nH]1	1.3
COc1ccc(CN2CC[C@@H]3O[C@@H](C(=O)NCC4CC4)CC[C@@H]32)cc1	-4.8
O=C(CSc1nc2c(c(=O)n1-c1ccccc1)SCC2)Nc1ccc(-c2ccccc2)cn1	-72.7*
CN(C)c1nccc(C2CCN(c3ncccn3)CC2)n1	-33.6
O=C1NC(Cc2ccc(F)cc2)(C2CCNCC2)C(=O)N1CCc1cccs1 (centres undefined)	-0.6
Cc1noc(CN2CCOc3c(O)cc(-c4ccc(C)s4)cc3C2)n1	0.4
COC(=O)c1c(C)nc2n(Cc3ccccc3)c3ccccc3n12	-84.3*
CC1(C(=O)NCc2ccc(F)cc2F)CCN(C(=O)c2cccs2)CC1	9.0
CCCCCCCCc1ccc(-c2ccc(C(=O)O)cc2)cc1	22.7
Cc1ccc(-c2nc(Cn3nnc(C(=O)NCc4ccc(C(C)C)cc4)c3C)c(C)o2)cc1	-8.7
Cc1ccc(CN2CCC(CNC(=O)C(C)n3c4ccccc4c4cnn(C)c(=O)c43)C2)cc1 (centres undefined)	-103.5*
O=C(COc1ccc(Cl)cc1)N1CCC2(CC1)Nc1ccccc1-n1cccc12	-8.2
FC(F)(F)c1cc(-c2noc(-c3ccc4c(c3)CCO4)n2)cc(C(F)(F)F)c1	-11.8
Cc1ccc(NC(=O)c2ccccc2C)c(NC(=O)CCCn2cncn2)c1	105.7
CC(C)(C)c1ccc(C(=O)/C=c2\[nH]c(=O)/c(=C\c3cccs3)s2)cc1	-102.3*
O=c1oc2ccccc2c2c1C(c1ccc3c(c1)OCO3)Nc1ccc3ccccc3c1-2 (centres undefined)	57.3
CC1CCN(c2ncnc3c2cnn3CC(=O)Nc2ccccc2F)CC1	237.1
COC(=O)C(Cc1csc2ccc(Cl)cc12)NC(=O)c1ccc(C(F)(F)F)cc1 (centres undefined)	47.1
C[C@@H]1CN([C@@H](C)CO)C(=O)c2c(c3ccccc3n2C)-c2ccccc2CO[C@@H]1CN(C)S(=O)(=O)c1ccc([N+](=O)[O-])cc1	-50.0
COCCC(=O)C1CC2(CO1)c1ccccc1CN2Cc1ccccc1 (centres undefined)	132.5
CNCc1nncn1-c1cccc(C(C)=O)c1	-1.1
COCCN1CC(c2cc(=O)n3[nH]c(-c4cccs4)c(C)c3n2)CC1=O (centres undefined)	23.9
N#Cc1c(=N)nc2oc3ccc(Cl)cc3c3c(C#N)c(N)[nH]c1c23	-75.1*
SMILES	Tgondii IFNg
CCOc1ccc(CNc2nc(-c3nnc(-c4ccccc4)o3)nc3ccccc23)cc1	-14.3
O=C(CSc1nc2ccccc2o1)Nc1nnc(SCc2ccccc2)s1	48.2
COc1ccccc1OCC(=O)n1nc(N)c2c(C(F)(F)F)cc(C)nc21	32.3
CNC(=O)[C@]12CCC3(CCN(S(=O)(=O)C4CC4)CC3)[C@H]1CN(C(C)=O)C2	-0.7
Cc1nccnc1-c1ccnn1C(=O)Nc1cc(Cl)cc(Cl)c1	-81.7*
Cn1c(C(=O)NCc2ccco2)cc2c1c1ccccc1n2CC1CC1	3.5
COc1ccc([C@@H]2CC(=O)c3c(O)cc(O[C@@H]4O[C@H](CO[C@@H]5O[C@@H](C)[C@H](O)[C@@H](O)[C@H]5O)[C@@H](O)[C@H](O)[C@H]4O)cc3O2)cc1O	10.3
Cc1ccc(-c2nc(C(=O)Nc3cc(C)on3)c3n2CCCCC3)cc1	-109.6*
COc1ccc(-c2nc3c(s2)CN(C(=O)Nc2ccc(C)cc2C)CC3)cc1	52.8
Cc1ccc(NC(=O)N2CCN(Cc3nc(-c4cccc(Cl)c4)oc3C)CC2)cc1Cl	-27.8
CC(C)Cc1cc(C(=O)N2CCN(c3nsc4ccccc34)CC2)n(C)n1	-35.5
CCOC(=O)N1CCC2(CC1)OC(=O)C(C)=C2C(=O)NCc1ccccc1	42.7
CC(C)N1CCOCC2(CCCN(C(=O)c3ccn(C)n3)C2)C1 (centres undefined)	-2.9
O=C(C1COc2ccccc2O1)N1CC(=O)N(C2CCCCC2)CC(OCc2cccnc2)C1 (centres undefined)	-11.0
Cc1cccc(-c2ncc(CN3CCCC(Cn4ccnc4C)C3)cn2)c1 (centres undefined)	-6.3
COCCC(=O)c1cc2c(c3ccccc3n2CC2CC2)n1-c1ncccn1	-2.3
O=C(c1ccc(Br)o1)N1CCC2(CC1)Nc1ccccc1-n1cccc12	-2.9
COc1ccc(-c2nnc3n2C2(CCCC2)Cc2cc(OC)c(OC)cc2-3)cc1	-11.3
c1ccc(-c2ccc(-c3cnc(-c4ccncc4)s3)cc2)cc1	50.6
CCc1nnc(NC(=S)NC(=O)c2ccc(-c3ccccc3)cc2)s1	245.1
O=C(O)c1ccccc1C1CCN(C(=O)Cc2c[nH]c3ccccc23)C1 (centres undefined)	-42.0
CN(C(=O)c1c(O)cccc1O)C1CCCc2ccccc21 (centres undefined)	14.6
COc1ccc2c(c1)NC1(CCN(C(=O)NCC3CCCO3)CC1)c1cccn1-2 (centres undefined)	107.3
COc1ccc(CCN2C(=O)CSC2c2ccc(OC)c(OC)c2)cc1OC (centres undefined)	-28.9
Cc1cc(N2CCC3(CCCO3)CC2)c2ccccc2n1	-13.3
COc1ccccc1-c1ccc2c(c1)[C@@H]1[C@@H](CCN1S(=O)(=O)c1ccc(C)cc1)[C@H](CO)N2	-78.1*
C=CCOc1ccccc1C(=O)N1CC[C@H](O)[C@@H](O)C1	3.1

Screening data from PubChem BioAssay.
